How the values were obtained:
[1] = test system: Human papillomavirus type 1a protein E7 (residues 44-93); assay: small molecules binding HPV E7 44-93 – biochemical, small-molecule microarray, residues 44-93, 635 nm fluorescence, primary screen (AID 1108); conditions: fluorescence 635 nm, higher = more signal;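 note: E7 fragment applied at 1 µg/mL in TBST for 1 h at 4 C; score combines spot fluorescence with its signal to noise ratio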
[2] = hepatitis C replication reporter changes, two-sided – Huh7 cells, luciferase reporter, HCV replication inhibitor project, primary screen (AID 1109); conditions: Huh7 HCV replicon luciferase reporter, 48 h; higher = more signal;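 note: huh7 hepatoma cells harbouring a luciferase neomycin HCV replicon reporter; luciferase luminescence as measure of HCV replicon replication; test concentration not given here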
[3] = biological target: Left-right determination factor 2 (Homo sapiens) (UniProt O00292); assay: small molecules binding LEFTY2 protein – biochemical, small-molecule microarray, 635 nm fluorescence scan, primary screen (AID 1110); conditions: higher = more signal
[4] = biological target: Calmodulin-1 (Homo sapiens) (UniProt P0DP23); assay: small molecules binding calmodulin-1 with EGTA – biochemical, small-molecule microarray, Cy5-labelled CALM1, profiling panel (AID 1111); conditions: Cy5-CALM1 binding fluorescence, higher = more signal;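 note: labelled calmodulin applied in Tris saline Tween buffer holding calcium plus EGTA and DTT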
[5] = biological target: Calmodulin-1 (Homo sapiens) (UniProt P0DP23); assay: small molecules binding Ca-loaded calmodulin-1 – biochemical, small-molecule microarray, Cy5-labelled CALM1, plus calcium, artefact control for SMM control-protein annotation, profiling panel (AID 1112); conditions: Cy5-CALM1 binding fluorescence, higher = more signal;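 note: score merges spot fluorescence with signal to noise from triplicate slides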
[6] = probe aWnt5a binding to arrayed compounds – biochemical, biotinylated probe, 635/667 nm fluorescence, primary screen (AID 1113); conditions: small-molecule microarray, higher = more signal;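 note: score merges 667 nm fluorescence intensity with signal-to-noise per printed feature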
[7] = probe aShh binding to arrayed compounds – biochemical, biotinylated probe, 635/667 nm fluorescence, primary screen (AID 1114); conditions: small-molecule microarray, higher = more signal;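 note: probe is biotin-labelled aShh protein from a stem cell growth factor screen; measures binding of labelled protein to compounds printed on the slide; score merges feature fluorescence at 667 nm with signal-to-noise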
[8] = probe aNog binding to arrayed compounds – biochemical, biotinylated probe, 635/667 nm fluorescence, primary screen (AID 1115); conditions: small-molecule microarray, higher = more signal;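 note: probe is biotinylated aNog protein used at 0.15 µg/mL for 1 h at 4 C; z-score combines 667 nm fluorescence of each spot with its signal to noise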
[9] = biological target: Torsin-1A-interacting protein 1 (Homo sapiens) (UniProt Q5JTV8); assay: compound microarray binding of lysate hLAP1 – cell lysate, small-molecule microarray, COS7 lysate, 635/667 nm fluorescence, primary screen (AID 1116); conditions: 635 nm fluorescence, higher = more signal
[10] = biological target: Alpha-bungarotoxin (Bungarus multicinctus) (UniProt P60615); assay: compounds binding labelled alpha-BTX control protein – biochemical, small-molecule microarray, Alexa647 label, 635/667 nm fluorescence, artefact control for SMM control protein annotation, profiling panel (AID 1117); conditions: alpha-BTX-A647 binding fluorescence, higher = more signal
Sequence of Alpha-bungarotoxin (Bungarus multicinctus) (P60615 whole entry, looked up): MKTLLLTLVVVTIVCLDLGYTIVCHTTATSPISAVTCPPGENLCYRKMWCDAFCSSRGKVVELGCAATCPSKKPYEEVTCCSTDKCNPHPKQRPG

Sequence of Torsin-1A-interacting protein 1 (Homo sapiens) (Q5JTV8 whole entry, looked up): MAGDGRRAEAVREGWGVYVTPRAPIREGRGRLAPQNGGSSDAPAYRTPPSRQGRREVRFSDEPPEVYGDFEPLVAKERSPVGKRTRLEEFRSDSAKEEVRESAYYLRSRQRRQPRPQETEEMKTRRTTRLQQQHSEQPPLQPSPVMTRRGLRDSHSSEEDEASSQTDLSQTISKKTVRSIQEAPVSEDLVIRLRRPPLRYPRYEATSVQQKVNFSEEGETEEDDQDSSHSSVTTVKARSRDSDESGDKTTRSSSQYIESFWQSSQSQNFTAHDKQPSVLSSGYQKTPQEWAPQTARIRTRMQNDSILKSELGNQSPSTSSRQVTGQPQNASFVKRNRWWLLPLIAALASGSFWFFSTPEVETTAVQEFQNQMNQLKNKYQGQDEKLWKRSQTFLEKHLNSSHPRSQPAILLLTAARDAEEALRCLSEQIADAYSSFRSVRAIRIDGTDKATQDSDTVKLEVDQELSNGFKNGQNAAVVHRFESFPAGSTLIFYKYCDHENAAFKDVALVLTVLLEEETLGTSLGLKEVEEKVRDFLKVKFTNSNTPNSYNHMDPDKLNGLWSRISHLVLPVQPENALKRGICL
Sequence of Left-right determination factor 2 (Homo sapiens) (O00292 whole entry, looked up): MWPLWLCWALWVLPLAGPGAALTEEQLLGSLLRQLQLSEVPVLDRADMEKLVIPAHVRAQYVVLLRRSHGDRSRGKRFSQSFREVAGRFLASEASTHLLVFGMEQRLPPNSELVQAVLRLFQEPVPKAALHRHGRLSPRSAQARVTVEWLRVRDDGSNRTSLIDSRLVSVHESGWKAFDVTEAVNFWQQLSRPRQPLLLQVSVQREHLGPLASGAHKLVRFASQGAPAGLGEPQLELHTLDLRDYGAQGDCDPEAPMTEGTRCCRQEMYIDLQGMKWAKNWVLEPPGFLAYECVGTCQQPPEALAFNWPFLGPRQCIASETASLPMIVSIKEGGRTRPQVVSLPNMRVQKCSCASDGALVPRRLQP

COCCOC(=O)N1C(=O)[C@@]2(c3cc(C#CC4(O)CCCCCC4)ccc31)[C@H](C(=O)Nc1nc3ccccc3s1)[C@H]1C(=O)O[C@H](c3ccccc3)[C@H](c3ccccc3)N1[C@@H]2c1ccc(OCCO)cc1
composite z-score [1]: 1.31
z-score [2]: -2.33
composite z-score [3]: 0.726
composite z-score [4]: 0.693
composite z-score [5]: -0.271
composite z-score [6]: -0.169
composite z-score [7]: 0.138
composite z-score [8]: 0.0824
composite z-score [9]: -0.105
composite z-score [10]: 1.21

COc1cc(OC)c(C(O)C2C=CC3C(=O)NC(=O)C3N2Nc2ccccn2)cc1Br (stereo not given)
composite z-score [1]: 0.19
z-score [2]: 0.742
composite z-score [3]: 0.586
composite z-score [4]: 0.0037
composite z-score [5]: -0.107
composite z-score [6]: -0.0684
composite z-score [7]: -0.0769
composite z-score [8]: -0.461
composite z-score [9]: 1.17
composite z-score [10]: 0.484

COc1ccc([Si](C)(C)[C@H]2[C@H](CCn3cc([C@H](O)c4ccccc4)nn3)O[C@@]3(C(=O)N(C)c4ccccc43)[C@@H]2C)cc1
composite z-score [1]: -0.455
z-score [2]: -2.37
composite z-score [3]: -0.759
composite z-score [4]: 0.418
composite z-score [5]: 0.947
composite z-score [6]: -0.119
composite z-score [7]: -0.0793
composite z-score [8]: -0.266
composite z-score [9]: -0.773
composite z-score [10]: -0.909

[N-]=[N+]=Nc1ccccc1C[C@@]1(C(=O)N2CCCCC2)N=C(c2ccc(OCCCO)cc2)O[C@@H]1c1ccccc1
composite z-score [1]: -0.108
z-score [2]: -1.2
composite z-score [3]: 0.0334
composite z-score [4]: 1.83
composite z-score [5]: 0.914
composite z-score [6]: -0.0459
composite z-score [7]: -0.0904
composite z-score [8]: 1.79
composite z-score [9]: 1.52
composite z-score [10]: 1.07

O=C1C2C=CC(C(O)C=Cc3ccc([N+](=O)[O-])cc3)N(Nc3ccccc3F)C2C(=O)N1c1ccccc1 (stereo not given)
composite z-score [1]: 1.47
z-score [2]: -0.969
composite z-score [3]: 0.458
composite z-score [4]: 1.27
composite z-score [5]: 0.362
composite z-score [6]: 0.0037
composite z-score [7]: 0.166
composite z-score [8]: 0.581
composite z-score [9]: 1.18
composite z-score [10]: 1.12

C=CC[C@]12N=C(c3ccc(OCCCO)cc3)O[C@H]1c1ccccc1N(CCS(=O)(=O)c1ccccc1)C2=O
composite z-score [1]: 1.41
z-score [2]: -2.26
composite z-score [3]: 0.559
composite z-score [4]: 1.17
composite z-score [5]: 0.289
composite z-score [6]: 0.0775
composite z-score [7]: 0.54
composite z-score [8]: -0.484
composite z-score [9]: 0.863
composite z-score [10]: 1.02

O=C1O[C@H](c2ccccc2)[C@H](c2ccccc2)N2[C@H]1[C@@H](C(=O)NC[C@H](O)c1ccccc1)[C@]1(C(=O)Nc3ccc(C#CC4=CCCCC4)cc31)[C@H]2c1ccccc1OCCO
composite z-score [1]: 1.06
z-score [2]: -3.16
composite z-score [3]: 0.155
composite z-score [4]: 1.42
composite z-score [5]: 0.944
composite z-score [6]: 0.0101
composite z-score [7]: 0.328
composite z-score [8]: 0.157
composite z-score [9]: 1.02
composite z-score [10]: 1.7

C[N+](C)(C)CCCC[C@@H]1NC(=O)[C@@H]2C[C@H](C(=O)NCCCCCCNC(=O)CS)[C@H](c3ccc(O)cc3)N2C1=O
composite z-score [1]: -0.421
z-score [2]: 0.164
composite z-score [3]: -0.638
composite z-score [4]: -0.4
composite z-score [5]: -0.281
composite z-score [6]: -0.237
composite z-score [7]: -0.304
composite z-score [8]: -0.0721
composite z-score [9]: 0.958
composite z-score [10]: 1.33

NCCCCCNC(=O)[C@H]1C[C@H]2C(=O)N3CCC[C@H]3C(=O)N2[C@H]1c1ccc(O)cc1
composite z-score [1]: 1.39
z-score [2]: -0.0865
composite z-score [3]: 0.84
composite z-score [4]: 1.99
composite z-score [5]: 1.13
composite z-score [6]: 0.212
composite z-score [7]: 0.264
composite z-score [8]: 1.19
composite z-score [9]: 1.07
composite z-score [10]: 1.1

CC(C)CN1C(=O)[C@@]2(c3ccc([N+](=O)[O-])cc3)CC(=O)N(C3CCCCC3)[C@@H]2c2ccc(CO)cc21
composite z-score [1]: -1.25
z-score [2]: -0.707
composite z-score [3]: -1.69
composite z-score [4]: -0.311
composite z-score [5]: -0.0449
composite z-score [6]: -0.208
composite z-score [7]: -0.33
composite z-score [8]: -0.181
composite z-score [9]: -0.803
composite z-score [10]: 0.547

C[C@H]1C2[C@H](Cc3ccccc3)NC(=O)[C@]23C(=O)NCC(=O)N2CCC[C@H]2C(=O)NC/C=C/CCC/C=C/C3[C@@H]2O[C@]12C (stereo not given in full)
composite z-score [1]: -0.484
z-score [2]: 0.478
composite z-score [3]: -0.693
composite z-score [4]: -0.738
composite z-score [5]: -1.2
composite z-score [6]: -0.0075
composite z-score [7]: -0.138
composite z-score [8]: -0.387
composite z-score [9]: -0.106
composite z-score [10]: -0.65

[N-]=[N+]=Nc1ccccc1C[C@]1(C(=O)NCC(O)CO)N=C(c2ccc(OCCCO)cc2)O[C@H]1c1ccccc1 (stereo not given in full)
composite z-score [1]: 1.45
z-score [2]: -0.962
composite z-score [3]: -1.32
composite z-score [4]: 1.89
composite z-score [5]: 0.496
composite z-score [6]: -0.0924
composite z-score [7]: -0.0709
composite z-score [8]: -0.492
composite z-score [9]: 0.954
composite z-score [10]: 0.903

Cc1ccc([C@H]2C(C(=O)O)=CCN2S(=O)(=O)c2ccc(C)cc2)cc1
composite z-score [1]: 0.964
z-score [2]: -1.02
composite z-score [3]: -0.441
composite z-score [4]: 0.659
composite z-score [5]: 0.261
composite z-score [6]: -0.001
composite z-score [7]: -0.0709
composite z-score [8]: -0.333
composite z-score [9]: 1.54
composite z-score [10]: 0.705

CCOC(=O)C[C@H]1[C@H](OC(=O)c2cc3ccccc3oc2=O)[C@@H](NC(=O)CC(C)C)c2cc(OCCCO)ccc2N1C(=O)c1ccccc1
composite z-score [1]: 0.886
z-score [2]: 0.186
composite z-score [3]: 0.371
composite z-score [4]: -0.299
composite z-score [5]: -0.543
composite z-score [6]: 0.0317
composite z-score [7]: -0.0011
composite z-score [8]: 0.819
composite z-score [9]: 0.124
composite z-score [10]: 1.06

CCCCCCCCCCC(O)C1C=CC2C(=O)NC(=O)C2N1Nc1ccc(Cl)cc1Cl (stereo not given)
composite z-score [1]: 0.732
z-score [2]: -1.26
composite z-score [3]: -1.67
composite z-score [4]: 1.21
composite z-score [5]: 1.21
composite z-score [6]: -0.122
composite z-score [7]: -0.138
composite z-score [8]: 1.07
composite z-score [9]: 0.345
composite z-score [10]: -0.133

CC[C@@H]1C=C(C(=O)O)[C@H](c2cccc3ccccc23)N1S(=O)(=O)c1ccc(C)cc1
composite z-score [1]: 0.828
z-score [2]: 0.0731
composite z-score [3]: 0.132
composite z-score [4]: 1.45
composite z-score [5]: 0.725
composite z-score [6]: 0.0742
composite z-score [7]: -0.17
composite z-score [8]: 0.526
composite z-score [9]: 0.909
composite z-score [10]: -0.158

CN1C(=O)C2C=CC(C(O)c3ccccc3)N(N3CCCCC3)C2C1=O (stereo not given)
composite z-score [1]: 0.876
z-score [2]: -0.379
composite z-score [3]: -0.203
composite z-score [4]: 0.0777
composite z-score [5]: -0.102
composite z-score [6]: 0.28
composite z-score [7]: 0.108
composite z-score [8]: -0.52
composite z-score [9]: 0.411
composite z-score [10]: 0.464

CO[C@H]1O[C@H](CO)[C@@H](OC(=O)Nc2ccccc2)[C@@H]2OC(=O)[C@@H](Cc3ccc4ccccc4c3)C/C=C/C[C@H](Cc3ccc4ccccc4c3)C(=O)O[C@@H]12
composite z-score [1]: 0.601
z-score [2]: -2.92
composite z-score [3]: 0.0985
composite z-score [4]: 0.697
composite z-score [5]: -0.56
composite z-score [6]: -0.006
composite z-score [7]: -0.237
composite z-score [8]: 1.3
composite z-score [9]: 1.72
composite z-score [10]: 0.322

C#CCN1[C@H](/C=C/C2CC2)[C@H](Cc2ccccc2)OC(=O)[C@@H]1Cc1ccccc1
composite z-score [1]: -0.306
z-score [2]: -2.87
composite z-score [3]: 0.294
composite z-score [4]: -0.707
composite z-score [5]: -0.414
composite z-score [6]: -0.164
composite z-score [7]: -0.0066
composite z-score [8]: -0.401
composite z-score [9]: 0.0223
composite z-score [10]: 0.106

CCCNC(=O)[C@@H]1c2ccccc2C(=O)N(Cc2ccccc2OC)[C@H]1c1ccc(CO)cc1
composite z-score [1]: 1.46
z-score [2]: -1.12
composite z-score [3]: 0.146
composite z-score [4]: 1.07
composite z-score [5]: 0.485
composite z-score [6]: -0.0512
composite z-score [7]: -0.173
composite z-score [8]: 0.57
composite z-score [9]: 0.239
composite z-score [10]: 1.25

CC1CC/C=C\[C@H]2OC34C=CCN(Cn5nnc6ccccc65)C(=O)[C@H]3N(CCCCCO)C(=O)[C@@H]4C2C(=O)O1 (stereo not given in full)
composite z-score [1]: -1.05
z-score [2]: 0.814
composite z-score [3]: -1.54
composite z-score [4]: -0.881
composite z-score [5]: 0.0455
composite z-score [6]: -0.197
composite z-score [7]: -0.283
composite z-score [8]: 0.558
composite z-score [9]: -0.722
composite z-score [10]: -1.3

From PubChem BioAssay
